Consider 40 compounds from PubChem BioAssay (NCATS).

Inconclusive results are not listed. Unmarked numbers belong to inactive results. Active and inactive are the calls of the source. Calls follow the shape of the dose curve; as a rule, active = well fitted cell-killing curve with a large enough effect; inconclusive = small, poorly fitted or top-dose-only effect; inactive = no such curve, though single readings can be large or run the other way. Non-standard residues stand in square brackets, D forms with d. Residues, ends and D or L forms follow the SMILES beside them. *: point of attachment. Sta = CC(C)C[C@H](N)[C@@H](O)CC(=O)O; Isovaleryl = CC(C)CC(=O)*
Potency is read from the fitted curve at half-maximal effect.

The test can be described thus: Quantitative High-Throughput drug screen in 47 multiple myeloma cell lines against the NCATS MIPE library collection: JIM3_ECACC cell viability assay (AID 1918963; also: nearly all actives have a fitted effect of over 35% in size). The conditions noted are these: JIM3 myeloma viability, CellTiter-Glo ATP, 48 h; series mostly up to 45.8 µM; viability, percent of control: at the top concentration. From the text:
PI: Beverly A. Mock Ph.D.
Laboratory of Cancer Biology and Genetics,
Center for Cancer Research, National Cancer Institute,
National Institute of Health, Bethesda, Maryland
Drug resistance and disease progression are common in multiple myeloma (MM) patients, underscoring the need for new therapeutic combinations. […] We hypothesized that effective combinations would reduce MYC expression and enhance p16 activity. […] These preclinical data identify potentially useful drug combinations for evaluation in drug-resistant MM and reveal potential mechanisms of combined drug sensitivity.
Described herein is the primary MIPE qHTS used to cherrypick compounds. Validated compounds were then further tested for potential synergistic activiy.
[1] Peat TJ, Gaikwad SM, Dubois W, Gyabaah-Kessie N, Zhang S, Gorjifard S, Phyo Z, Andres M, Hughitt VK, Simpson RM, Miller MA, Girvin AT, Taylor A, Williams D, D'Antonio N, Zhang Y, Rajagopalan A, Flietner E, Wilson K, Zhang X, Shinn P, Klumpp-Thomas C, McKnight C, Itkin Z, Chen L, Kazandijian D, Zhang J, Michalowski AM, Simmons JK, Keats J, Thomas CJ, Mock BA. Drug combinations identified by high-throughput screening promote cell cycle transition and upregulate Smad pathways in myeloma. Cancer Lett. 2023 Aug 1;568:216284. doi: 10.1016/j.canlet.2023.216284. Epub 2023 Jun 24. PMID: 37356470; PMCID: PMC10408729.
SEQUENCE No. (e.g., 1, 2, 3, etc.); […] (e.g., Cells, Incubation, Reagent, etc.); VALUE and DESCRIPTION.
1; Cells; 5 uL; white, solid bottom 1536-well Greiner assay plate.
2; Compounds; 23 nL; Kalypsis pin tool (Wako USA) equipped with a 1536-well pin head to transfer to the assay plates.
3; Incubation; 48 hours; 37C incubation.
4; Reagent;5uL; CellTiter Glo (Promega).
5; Detector; 425V; Luminescence; Viewlux PerkinElmer.
NOTES (numbers refer to Sequence numbers above)
1. The cell-based screening methods employed in this study were like those previously published. Briefly, the corresponding myeloma cell lines were screened in 1,536-well plates with 500 cells, 5-uL per well for inhibition of cell viability (assessed by measuring ATP levels with CellTiterGlo).
2. NCATS MIPE 4.0 library of approved and investigational drugs were added using the Kalypsis pin tool. Wells treated with DMSO only for 100% viability and media only wells for 0% viability were used as controls.
3. The assay plates were covered and incubated for 48 hours in a 37C, 5% CO2 incubator with controlled humidity.
4. After 48 hours, CellTilter-GloTM luminescent substrate mix (Promega) reagent was added to the assay plate and plates we incubated for 5 min at room temperature.
5. Signal was measured as median relative luminescence units on a ViewLux (PerkinElmer) multiplate reader.
[1] Heske CM, Davis MI, Baumgart JT, Wilson K, Gormally MV, Chen L, Zhang X, Ceribelli M, Duveau DY, Guha R, Ferrer M, Arnaldez FI, Ji J, Tran HL, Zhang Y, Mendoza A, Helman LJ, Thomas CJ. Matrix Screen Identifies Synergistic Combination of PARP Inhibitors and Nicotinamide Phosphoribosyltransferase (NAMPT) Inhibitors in Ewing Sarcoma. Clin Cancer Res. 2017 Dec 1;23(23):7301-7311. doi: 10.1158/1078-0432.CCR-17-1121. Epub 2017 Sep 12. PMID: 28899971; PMCID: PMC6636827.
(In general: ATP-based viability assays read luminescence as a measure of living cells.)
As to `CCOC(=O)C1=C(O)C(=O)N(Cc2ccccc2)C1`, the “viability, percent of control” value is 103%.

In the case of `CCN(CC)CCOc1ccc(Cc2ccccc2)cc1`, the “viability, percent of control” value is 102%.

Turning to `CCCCCCCCCCCCCCCCCCCCCCO`, the “viability, percent of control” value is 117%.

As for `Cc1c(OCC(F)(F)F)ccnc1CS(=O)c1nc2ccccc2[nH]1` (stereo not given), the Potency was 16.6 µM (active).

Take `O=C(c1ccccc1)c1ccc2n1CCC2C(=O)O` (stereo not given): the Potency is 16.6 µM (active).

`COc1c(O)cc2c(c1O)[C@@H]1O[C@H](CO)[C@@H](O)[C@H](O)[C@H]1OC2=O`: the “viability, percent of control” value was 106%.

As for `O=C(O)c1cccc(-c2noc(-c3ccccc3F)n2)c1`, the “viability, percent of control” value is 115%.

In the case of `Clc1ccc2c(N3CCN(CCCN4CCN(c5ccnc6cc(Cl)ccc56)CC4)CC3)ccnc2c1`, the “viability, percent of control” value was 114% [at 23.2 µM].

Consider `CCC[C@@H]1C[C@@H](C(=O)N[C@@H]([C@H]2O[C@H](SC)[C@H](O)[C@@H](O)[C@H]2O)[C@@H](C)O)N(C)C1`, for which the “viability, percent of control” value was 100%.

`Cc1cc(O)c2c(c1)C(=O)c1cc(O)cc(O)c1C2=O`: the “viability, percent of control” value was 107%.

Turning to `C=CCc1cc(OC)c(O)c(C(=O)NCCO)c1`, the “viability, percent of control” value is 117%.

Regarding `O=C1CCc2ccc(OCCCCN3CCN(c4cccc(Cl)c4Cl)CC3)cc2N1`, the Potency is 14.8 µM (active).

In the case of `N[C@@H](Cc1cc(I)c(Oc2cc(I)c(O)c(I)c2)c(I)c1)C(=O)O`, the “viability, percent of control” value was 114%.

With `Cc1cccc(C#Cc2ccccc2)n1`, the “viability, percent of control” value was 119%.

As for `Nc1nc(N)c(N=O)c(OCC2CCCCC2)n1`, the Potency is 9.35 µM (active).

Turning to `CN(C)CCc1c[nH]c2ccc(Cn3cncn3)cc12`, the “viability, percent of control” value is 127%.

As to `COc1ccccc1N1CCN(CCN(C(=O)C2CCCCC2)c2ccccn2)CC1`, the “viability, percent of control” value is 127%.

As for `CC(C)[N+]1(C)[C@@H]2CC[C@H]1CC(OC(=O)C(CO)c1ccccc1)C2` (stereo not given in full), the “viability, percent of control” value is 122%.

Take `COc1cc2c(cc1OC)C1CC(=O)C(CC(C)C)CN1CC2` (stereo not given): the “viability, percent of control” value was 107%.

For `CS(=O)(=O)OCCCCOS(C)(=O)=O`, the “viability, percent of control” value was 122%.

Turning to `CN(C)c1ccc2nc3ccc(=[N+](C)C)cc-3sc2c1`, the Potency was 2.35 µM (active).

For the compound `O=C(CS(=O)Cc1ccco1)NCC=CCOc1cc(CN2CCCCC2)ccn1` (stereo not given), the “viability, percent of control” value is 111%.

For `Oc1ccc(-c2nc(-c3ccc(F)cc3)c(-c3ccncc3)[nH]2)cc1`, the Potency was 14.8 µM (active).

`Cc1cc(Cl)ccc1OCCCC(=O)NO`: the Potency is 9.35 µM (active).

Consider `O=C1c2ccccc2-c2n[nH]c3cccc1c23`, for which the “viability, percent of control” value was 89.1%.

For the compound `CC(C)CC(=O)N[C@H](C(=O)N[C@H](C(=O)N[C@@H](CC(C)C)[C@@H](O)CC(=O)N[C@@H](C)C(=O)N[C@@H](CC(C)C)[C@@H](O)CC(=O)O)C(C)C)C(C)C` (Isovaleryl-VV[Sta]A[Sta]-OH), the “viability, percent of control” value was 85.2%.

Regarding `COc1cc(Nc2c(C#N)cnc3cc(OCCCN4CCN(C)CC4)c(OC)cc23)c(Cl)cc1Cl`, the Potency is 18.7 µM (active).

For `CC(C)Oc1ccc2c(=O)c(-c3ccccc3)coc2c1`, the “viability, percent of control” value is 118%.

Consider `COC1=C(OC)C(=O)C(CCCCCCCCCCO)=C(C)C1=O`, for which the Potency was 18.7 µM (active).

Consider `CC(C)[C@H](N)C(=O)OCCOCn1cnc2c(=O)[nH]c(N)nc21`, for which the “viability, percent of control” value was 84.9%.

With `Nc1cccc2c1CN(C1CCC(=O)NC1=O)C2=O` (stereo not given), the “viability, percent of control” value was 106% [at 92.2 µM].

Consider `Cc1cc2c(s1)Nc1ccccc1N=C2N1CCN(C)CC1`, for which the “viability, percent of control” value was 132%.

On to `CC(=O)NC[C@H]1CN(c2ccc(N3CCOCC3)c(F)c2)C(=O)O1`, for which the “viability, percent of control” value was 112%.

Turning to `O=C1c2c(O)cc(O)cc2OC(c2ccc(O)c(O)c2)C1O` (stereo not given), the “viability, percent of control” value is 134%.

Regarding `CC(=O)N1CCN(c2ccc(OC[C@H]3CO[C@](Cn4ccnc4)(c4ccc(Cl)cc4Cl)O3)cc2)CC1`, the Potency is 11.8 µM (active).

`CC(C)C[C@H](NC(=O)[C@H](Cc1ccccc1)NC(=O)c1cnccn1)B(O)O`: the Potency is 0.0235 µM (active).

As to `Nc1nc(Cl)nc2c1ncn2[C@H]1C[C@H](O)[C@@H](CO)O1`, the Potency is 0.526 µM (active).

Consider `O=C(O)c1cc(=O)c2c(OCC(O)COc3cccc4oc(C(=O)O)cc(=O)c34)cccc2o1`, for which the “viability, percent of control” value was 107%.

Consider `COc1cc(OC)c(C(=O)CCCN2CCCC2)c(OC)c1`, for which the “viability, percent of control” value was 123%.

Consider `O=C(O)c1cccnc1Nc1cccc(C(F)(F)F)c1`, for which the “viability, percent of control” value is 92.2%.
